Reference: the supplement of paper PMC10849652
The full data set covers some 8,800 targets. This sample favours those with a hit. About 0.5% of all pairs of compound and target were hits. Values without a mark were called inactive.

Columns and labels:
Assay in all cases: log2 fold change, soluble protein after heating vs DMSO (PISA); higher = thermal stabilisation; K562 lysate, 10 uM; active = over 0.2 and 3.5 SD of the protein, either way, in both replicates (recomputed)
ibrutinib = compound: C=CC(=O)N1CCC[C@@H](n2nc(-c3ccc(Oc4ccccc4)cc3)c3c(N)ncnc32)C1 [ibrutinib]
How it was run: (§1)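 Log-two fold change in thermal stability relative to solvent controls is reported from duplicates. For each sample, crude K562 extract from dounce-homogenised pellets in PBS pH 7.4 with 1 mM MgCl2, at 1 mg/mL protein, was treated with 10 μM compound for 30 min. Aliquots heated for 3 min across 48°C-58°C were pooled, brought to 0.5% NP-40 at 4°C and cleared at 21,000xg for 90 min. The supernatant was quantified by TMTpro 16plex LC-MS/MS with channel sums equalised.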

[1] = compound: CC(=O)c1cnc2ccc(-c3cc(Cl)c(O)c(Cl)c3)nc2c1N[C@H]1CC[C@H](CN(C)C)CC1
How it was run: as §1

ralimetinib = compound: CC(C)(C)Cn1c(N)nc2ccc(-c3[nH]c(C(C)(C)C)nc3-c3ccc(F)cc3)nc21 [ralimetinib]
How it was run: as §1

[2] = compound: CC(C)(O)CC(=O)NCCn1ccc2ncnc(Nc3ccc(Oc4cccc(C(F)(F)F)c4)c(Cl)c3)c21
How it was run: as §1

[3] = compound: CC(C)C1=C2N=C(C=C(N2N=C1)NCC3=CC=CC=C3)NCCCCCCN
How it was run: as §1

[4] = compound: CC1=C(C(CC(=O)N1)C2=CC=C(C=C2)C(F)(F)F)C(=O)NC3=C(C=C4C(=C3)C=NN4)F
How it was run: as §1

[5] = compound: CC1=C(C2=C(C=C1)C(=O)C3=CC=CC=C3N2CCCN)C
How it was run: as §1

[6] = compound: CC1=C(C=C(C=C1)NC(=O)C2=CC(=CC=C2)C(C)(C)C#N)NC3=CC4=C(C=C3)N=CN(C4=O)C
How it was run: as §1

[7] = compound: CC1=C(C=C(C=C1)NC(=O)C2=CC(=CC=C2)N(C)C)NC(=O)C3=CC=C(C=C3)O
How it was run: as §1

[8] = compound: CC1=CC=C(C=C1)SC2=C3C=C(SC3=CN=C2)C(=O)N
How it was run: as §1

vemurafenib = compound: CCCS(=O)(=O)Nc1ccc(F)c(C(=O)c2c[nH]c3ncc(-c4ccc(Cl)cc4)cc23)c1F [vemurafenib]
How it was run: as §1

[9] = compound: CCCS(=O)(=O)Nc1ccc(F)c(C(=O)c2c[nH]c3ncc(Cl)cc23)c1F
How it was run: as §1

barasertib = compound: CCN(CCCOc1ccc2c(Nc3cc(CC(=O)Nc4cccc(F)c4)[nH]n3)ncnc2c1)CCOP(=O)(O)O [barasertib]
How it was run: as §1

[10] = compound: CC[C@@H]1C(=O)N(C)c2cnc(Nc3ccc(C(=O)NC4CCN(C)CC4)cc3OC)nc2N1C1CCCC1
How it was run: as §1

volasertib = compound: CC[C@@H]1C(=O)N(C)c2cnc(Nc3ccc(C(=O)N[C@H]4CC[C@H](N5CCN(CC6CC6)CC5)CC4)cc3OC)nc2N1C(C)C [volasertib]
How it was run: as §1

[11] = compound: CCn1c(C(=O)N(C2CC2)C2CC2)cc2c3c(ncn3C)c(Nc3cc(C)n(C)n3)nc21
How it was run: as §1

[12] = compound: CCn1cc(-c2ccnc3[nH]c(-c4cccc(CN(C)C)c4)cc23)c(-c2ccc(NC(=O)N(C)C)cc2)n1
How it was run: as §1

[13] = compound: CN1CCC(CNc2ccc3ncc(-c4cccc(OC(F)(F)F)c4)n3n2)CC1
How it was run: as §1

saracatinib = compound: CN1CCN(CCOc2cc(OC3CCOCC3)c3c(Nc4c(Cl)ccc5c4OCO5)ncnc3c2)CC1 [saracatinib]
How it was run: as §1

sotrastaurin = compound: CN1CCN(c2nc(C3=C(c4c[nH]c5ccccc45)C(=O)NC3=O)c3ccccc3n2)CC1 [sotrastaurin]
How it was run: as §1

Chain of UniProt P78347 (P78347 whole entry, looked up): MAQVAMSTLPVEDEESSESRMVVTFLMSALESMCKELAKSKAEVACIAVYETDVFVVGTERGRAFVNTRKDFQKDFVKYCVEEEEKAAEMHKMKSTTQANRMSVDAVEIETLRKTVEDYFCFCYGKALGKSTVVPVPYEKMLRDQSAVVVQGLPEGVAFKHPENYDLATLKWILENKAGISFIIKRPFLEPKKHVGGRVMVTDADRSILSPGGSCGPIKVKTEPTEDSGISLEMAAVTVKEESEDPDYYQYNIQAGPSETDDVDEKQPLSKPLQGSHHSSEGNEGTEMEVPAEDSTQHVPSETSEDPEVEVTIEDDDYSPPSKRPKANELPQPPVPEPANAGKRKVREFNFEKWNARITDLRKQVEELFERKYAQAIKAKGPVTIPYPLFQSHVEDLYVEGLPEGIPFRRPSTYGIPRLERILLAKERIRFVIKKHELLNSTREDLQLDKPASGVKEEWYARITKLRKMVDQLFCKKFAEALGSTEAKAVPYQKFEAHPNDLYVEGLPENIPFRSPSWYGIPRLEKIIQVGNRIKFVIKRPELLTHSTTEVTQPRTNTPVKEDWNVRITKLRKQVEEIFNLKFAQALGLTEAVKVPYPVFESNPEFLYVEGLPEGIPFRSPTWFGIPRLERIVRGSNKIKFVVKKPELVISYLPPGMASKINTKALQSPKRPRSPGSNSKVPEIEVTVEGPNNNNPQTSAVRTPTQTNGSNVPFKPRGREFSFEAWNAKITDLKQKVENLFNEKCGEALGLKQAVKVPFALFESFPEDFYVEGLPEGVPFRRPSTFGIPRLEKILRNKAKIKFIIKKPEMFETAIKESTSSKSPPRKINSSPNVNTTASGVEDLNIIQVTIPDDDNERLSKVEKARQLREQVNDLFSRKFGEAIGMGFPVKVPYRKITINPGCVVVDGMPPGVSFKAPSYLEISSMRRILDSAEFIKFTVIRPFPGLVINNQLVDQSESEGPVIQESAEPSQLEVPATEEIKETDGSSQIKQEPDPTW
Chain of UniProt Q9H4A6 (Q9H4A6 whole entry, looked up): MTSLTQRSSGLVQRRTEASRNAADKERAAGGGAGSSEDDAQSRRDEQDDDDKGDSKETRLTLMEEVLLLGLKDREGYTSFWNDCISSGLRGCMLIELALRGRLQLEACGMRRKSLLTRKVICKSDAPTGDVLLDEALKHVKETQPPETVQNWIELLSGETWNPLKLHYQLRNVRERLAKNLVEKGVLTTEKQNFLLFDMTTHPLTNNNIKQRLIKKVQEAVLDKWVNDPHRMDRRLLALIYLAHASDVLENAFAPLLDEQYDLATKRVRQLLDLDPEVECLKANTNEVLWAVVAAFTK
Chain of UniProt P08236 (P08236 whole entry, looked up): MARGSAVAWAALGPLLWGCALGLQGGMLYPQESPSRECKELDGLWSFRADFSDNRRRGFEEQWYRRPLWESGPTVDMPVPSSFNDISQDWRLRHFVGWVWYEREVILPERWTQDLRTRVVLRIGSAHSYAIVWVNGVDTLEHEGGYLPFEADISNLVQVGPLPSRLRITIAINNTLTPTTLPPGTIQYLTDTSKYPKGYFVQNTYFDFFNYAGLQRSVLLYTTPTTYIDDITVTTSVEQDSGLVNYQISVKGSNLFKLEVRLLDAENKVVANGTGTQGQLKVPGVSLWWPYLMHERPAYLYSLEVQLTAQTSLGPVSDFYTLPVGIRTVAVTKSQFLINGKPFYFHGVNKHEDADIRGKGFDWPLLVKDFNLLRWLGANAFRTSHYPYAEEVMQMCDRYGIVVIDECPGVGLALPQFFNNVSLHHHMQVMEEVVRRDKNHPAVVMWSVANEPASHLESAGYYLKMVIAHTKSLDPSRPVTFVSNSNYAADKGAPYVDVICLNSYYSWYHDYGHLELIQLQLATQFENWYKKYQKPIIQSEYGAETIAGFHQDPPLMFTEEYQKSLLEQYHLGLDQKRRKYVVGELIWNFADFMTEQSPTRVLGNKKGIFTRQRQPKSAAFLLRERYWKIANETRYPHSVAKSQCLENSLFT
Chain of UniProt Q58FG1 (Q58FG1 whole entry, looked up): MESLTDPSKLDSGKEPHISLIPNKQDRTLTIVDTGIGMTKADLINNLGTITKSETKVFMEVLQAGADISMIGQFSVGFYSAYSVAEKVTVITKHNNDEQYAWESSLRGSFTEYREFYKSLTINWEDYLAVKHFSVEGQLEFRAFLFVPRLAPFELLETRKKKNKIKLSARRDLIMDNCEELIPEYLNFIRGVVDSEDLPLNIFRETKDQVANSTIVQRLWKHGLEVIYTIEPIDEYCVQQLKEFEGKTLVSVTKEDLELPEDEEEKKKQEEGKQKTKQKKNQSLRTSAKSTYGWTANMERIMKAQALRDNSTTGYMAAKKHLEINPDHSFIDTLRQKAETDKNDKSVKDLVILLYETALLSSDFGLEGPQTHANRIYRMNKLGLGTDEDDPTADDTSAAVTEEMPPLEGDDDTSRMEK
Chain of UniProt Q53GQ0 (Q53GQ0 whole entry, looked up): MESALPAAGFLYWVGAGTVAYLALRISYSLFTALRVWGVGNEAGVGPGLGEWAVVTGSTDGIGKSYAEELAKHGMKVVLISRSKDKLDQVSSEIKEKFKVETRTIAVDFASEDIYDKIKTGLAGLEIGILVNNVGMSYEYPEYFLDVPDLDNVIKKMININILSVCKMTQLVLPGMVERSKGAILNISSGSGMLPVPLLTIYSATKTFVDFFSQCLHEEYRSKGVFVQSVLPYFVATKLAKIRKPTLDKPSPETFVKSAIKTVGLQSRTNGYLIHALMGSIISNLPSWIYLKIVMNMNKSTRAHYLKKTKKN
Chain of UniProt P49841 (P49841 whole entry, looked up): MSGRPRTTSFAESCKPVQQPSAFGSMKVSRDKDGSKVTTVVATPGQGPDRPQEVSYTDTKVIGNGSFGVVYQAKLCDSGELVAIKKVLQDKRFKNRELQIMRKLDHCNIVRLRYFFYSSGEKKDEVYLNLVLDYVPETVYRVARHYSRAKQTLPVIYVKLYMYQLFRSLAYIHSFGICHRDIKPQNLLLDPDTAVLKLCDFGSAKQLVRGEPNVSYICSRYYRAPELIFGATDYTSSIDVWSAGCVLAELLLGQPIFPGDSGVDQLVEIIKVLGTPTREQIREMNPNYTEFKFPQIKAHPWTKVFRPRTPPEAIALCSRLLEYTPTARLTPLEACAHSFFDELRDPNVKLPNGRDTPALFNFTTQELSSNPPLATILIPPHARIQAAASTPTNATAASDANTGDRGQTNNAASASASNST
Chain of UniProt Q6P9B9 (Q6P9B9 whole entry, looked up): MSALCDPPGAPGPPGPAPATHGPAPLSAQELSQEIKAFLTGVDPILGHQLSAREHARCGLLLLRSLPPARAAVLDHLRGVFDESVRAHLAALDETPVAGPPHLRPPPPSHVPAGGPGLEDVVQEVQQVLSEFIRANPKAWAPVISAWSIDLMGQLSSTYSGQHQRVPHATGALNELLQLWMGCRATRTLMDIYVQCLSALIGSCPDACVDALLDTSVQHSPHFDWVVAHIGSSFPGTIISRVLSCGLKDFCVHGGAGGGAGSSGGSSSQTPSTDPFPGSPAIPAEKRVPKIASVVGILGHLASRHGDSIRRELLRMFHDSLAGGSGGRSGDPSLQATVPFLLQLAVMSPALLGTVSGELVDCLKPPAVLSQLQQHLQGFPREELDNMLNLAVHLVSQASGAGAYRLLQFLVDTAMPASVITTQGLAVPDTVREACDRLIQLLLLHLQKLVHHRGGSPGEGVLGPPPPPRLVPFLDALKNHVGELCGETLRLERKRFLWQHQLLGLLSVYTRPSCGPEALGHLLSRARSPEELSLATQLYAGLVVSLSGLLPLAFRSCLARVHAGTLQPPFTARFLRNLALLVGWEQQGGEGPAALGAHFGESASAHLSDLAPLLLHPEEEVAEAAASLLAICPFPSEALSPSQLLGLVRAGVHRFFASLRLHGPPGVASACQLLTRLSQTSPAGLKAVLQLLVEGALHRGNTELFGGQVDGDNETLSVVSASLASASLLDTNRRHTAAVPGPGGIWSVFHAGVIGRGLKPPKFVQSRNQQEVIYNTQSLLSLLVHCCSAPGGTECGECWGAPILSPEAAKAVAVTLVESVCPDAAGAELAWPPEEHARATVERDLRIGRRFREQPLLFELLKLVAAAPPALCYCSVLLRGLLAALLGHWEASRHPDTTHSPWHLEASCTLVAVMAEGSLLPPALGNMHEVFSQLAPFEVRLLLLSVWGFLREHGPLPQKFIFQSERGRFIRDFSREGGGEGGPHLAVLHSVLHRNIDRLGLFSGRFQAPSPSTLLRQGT
Chain of UniProt Q49A26 (Q49A26 whole entry, looked up): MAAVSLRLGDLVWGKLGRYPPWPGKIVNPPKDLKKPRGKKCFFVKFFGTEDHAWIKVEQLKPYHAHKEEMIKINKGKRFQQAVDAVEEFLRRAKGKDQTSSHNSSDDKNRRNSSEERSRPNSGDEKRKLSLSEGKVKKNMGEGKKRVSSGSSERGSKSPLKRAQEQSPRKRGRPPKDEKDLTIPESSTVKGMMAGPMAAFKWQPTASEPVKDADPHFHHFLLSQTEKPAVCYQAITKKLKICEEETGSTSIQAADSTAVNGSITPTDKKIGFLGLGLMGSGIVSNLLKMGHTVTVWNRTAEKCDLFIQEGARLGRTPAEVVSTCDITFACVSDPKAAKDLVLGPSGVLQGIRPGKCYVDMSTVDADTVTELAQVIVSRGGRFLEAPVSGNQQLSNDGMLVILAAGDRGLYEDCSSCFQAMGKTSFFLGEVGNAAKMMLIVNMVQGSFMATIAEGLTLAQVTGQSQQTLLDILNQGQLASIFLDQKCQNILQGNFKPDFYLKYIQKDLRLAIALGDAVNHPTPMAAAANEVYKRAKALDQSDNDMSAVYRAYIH
Chain of UniProt Q99714 (Q99714 whole entry, looked up): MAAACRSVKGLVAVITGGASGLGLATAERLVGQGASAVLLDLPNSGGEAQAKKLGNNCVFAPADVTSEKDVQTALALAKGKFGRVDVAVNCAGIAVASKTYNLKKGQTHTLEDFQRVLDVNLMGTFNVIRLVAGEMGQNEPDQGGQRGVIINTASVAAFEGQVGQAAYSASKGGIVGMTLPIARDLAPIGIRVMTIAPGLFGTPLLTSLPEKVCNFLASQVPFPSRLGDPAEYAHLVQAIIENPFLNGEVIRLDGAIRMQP

| Target | log2 fold change (ibrutinib) | log2 fold change [1] | log2 fold change (ralimetinib) | log2 fold change [2] | log2 fold change [3] | log2 fold change [4] | log2 fold change [5] | log2 fold change [6] | log2 fold change [7] | log2 fold change [8] | log2 fold change (vemurafenib) | log2 fold change [9] | log2 fold change (barasertib) | log2 fold change [10] | log2 fold change (volasertib) | log2 fold change [11] | log2 fold change [12] | log2 fold change [13] | log2 fold change (saracatinib) | log2 fold change (sotrastaurin) |
| --- | --- | --- | --- | --- | --- | --- | --- | --- | --- | --- | --- | --- | --- | --- | --- | --- | --- | --- | --- | --- |
| IMPDH2 (UniProt P12268) | 0.049 | -0.003 | 0.034 | 0.028 | 0.025 | -0.034 | 0.019 | 0.017 | -0.006 | 0.016 | 0.015 | 0.009 | -0.056 | -0.015 | 0.012 | 0.039 | 0.11 | 0.01 | -0.001 | -0.005 |
| IMMT (UniProt C9J406) | 0.119 | 0.046 | 0.126 | -0.14 | -0.096 | 0.099 | -0.03 | -0.002 | 0.012 | -0.015 | -0.018 | -0.036 | -0.105 | 0.098 | -0.015 | 0.018 | -0.464 | -0.037 | 0.074 | 0.02 |
| GTF2I (UniProt P78347) | -0.004 | -0.002 | 0.007 | -0.004 | 0.012 | -0.007 | 0.005 | -0.027 | 0.033 | -0.001 | -0.004 | 0.031 | 0.034 | -0.055 | -0.036 | 0.005 | -0.054 | -0.033 | 0.014 | 0.01 |
| GUSB (UniProt P08236) | 0.06 | -0.099 | 0.056 | -0.097 | 0.099 | -0.075 | 0.069 | 0.044 | -0.029 | -0.088 | 0.013 | 0.028 | -0.024 | -0.049 | 0.053 | 0.027 | -0.561 (active) | 0.355 (active) | -0.008 | 0.038 |
| HSD17B10 (UniProt Q99714) | -0.012 | -0.018 | 0.004 | -0.003 | 0 | -0.026 | -0.031 | -0.018 | -0.007 | -0.025 | 0.017 | -0.016 | -0.021 | -0.006 | -0.015 | -0.022 | -0.081 | 0.024 | -0.022 | -0.014 |
| INTS5 (UniProt Q6P9B9) | 0.051 | 0.056 | 0.051 | -0.038 | -0.06 | -0.013 | 0.021 | 0 | 0.039 | 0.003 | 0.052 | -0.167 | 0.044 | 0.042 | 0.223 | 0.023 | 0.029 | -0.072 | 0.069 | -0.092 |
| HADHA (UniProt P40939) | 0.078 | -0.057 | 0.012 | 0.05 | -0.042 | -0.031 | -0.01 | 0.055 | -0.033 | 0.077 | 0.019 | -0.002 | -0.103 | -0.024 | 0.09 | -0.036 | 0.012 | 0.071 | -0.04 | -0.025 |
| HIST2H2AA3 (UniProt Q6FI13) | -0.011 | -0.014 | -0.112 | 0.065 | 0 | -0.012 | 0.028 | -0.046 | 0.032 | 0.045 | -0.078 | 0.028 | -0.012 | -0.007 | -0.006 | 0.012 | 0.694 (active) | -0.217 | -0.034 | -0.116 |
| GOLPH3 (UniProt Q9H4A6) | 0.024 | 0 | 0.034 | -0.019 | 0.043 | -0.023 | 0.001 | -0.02 | -0.023 | 0.004 | -0.007 | 0.015 | 0.036 | -0.016 | -0.041 | 0.018 | -0.029 | -0.103 | 0.021 | -0.053 |
| HSD17B12 (UniProt Q53GQ0) | -0.016 | 0.004 | -0.026 | 0.048 | 0.069 | 0 | 0.024 | -0.036 | 0.049 | 0.003 | 0.073 | 0.005 | 0.047 | 0.003 | -0.096 | -0.024 | -0.304 (active) | -0.107 | 0.105 | 0.071 |
| GSTP1 (UniProt P09211) | -0.012 | 0.042 | 0.011 | -0.003 | 0.021 | -0.011 | 0.036 | -0.025 | 0.003 | -0.003 | -0.007 | -0.017 | 0.008 | 0.003 | 0.034 | 0.324 (active) | -0.059 | 0.021 | 0 | -0.002 |
| GLYR1 (UniProt Q49A26) | 0.113 | 0.017 | 0.038 | -0.15 | 0.033 | 0.07 | -0.339 (active) | 0.126 | 0.106 | 0.032 | -0.059 | 0.019 | 0.162 | 0.045 | -0.005 | 0.011 | -0.088 | 0.038 | 0.05 | 0.064 |
| KDM1A (UniProt O60341) | 0.007 | -0.011 | 0.018 | -0.016 | 0.019 | -0.004 | 0.003 | -0.004 | 0.044 | 0.003 | 0.021 | 0.004 | 0.014 | -0.011 | -0.046 | -0.011 | -0.065 | -0.016 | -0.001 | 0.005 |
| HNRNPUL1 (UniProt Q9BUJ2) | 0.028 | -0.13 | 0.017 | -0.014 | -0.019 | 0 | -0.012 | -0.275 (active) | 0 | 0.007 | -0.042 | 0.005 | -0.004 | -0.032 | 0.005 | 0.034 | 0.017 | 0.019 | 0.041 | 0.014 |
| HSP90AA4P (UniProt Q58FG1) | 0.026 | -0.123 | -0.011 | -0.055 | 0.021 | -0.071 | -0.045 | 0.073 | 0.097 | -0.051 | -0.002 | 0 | 0.377 | 0.006 | 0.005 | -0.076 | 0.26 | 0.041 | -0.03 | 0.033 |
| GSK3B isoform 2 (UniProt P49841) | -0.064 | 0.344 | -0.012 | -0.008 | -0.016 | -0.04 | -0.006 | -0.018 | -0.029 | 0.189 | -0.009 | 0.038 | 0.026 | -0.015 | -0.093 | -0.011 | -0.013 | 0.096 | -0.049 | 0.601 |
